# The panel holds about 83,000 compounds, 20% with a hit somewhere; the sample as a whole holds those more often.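 In brief: 96-well plates, 48 h treatment, single concentration, percent growth endpoint.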 Values without a mark were called inactive. Calls of active or inactive are those of the source. Rule for the calls: active = growth percent below 10; inactive = the rest.
# Test system: PC-3 prostate
# Assay: NCI-60 one-dose screen, 48 h (100 = growth as untreated, 0 = no growth, -100 = all killed)
# Settings: 10 µM unless noted
row,Compound,growth
1,COc1cc(C2CC(=O)Nc3c2cc(Br)c2ccccc32)cc(Br)c1OC (stereo unspecified),39%
2,CCOC(=O)c1ccccc1OC(=O)NNc1ccccc1,34.9%
3,C=CC1=C(C(=O)O)N2C(=O)[C@@H](NC(=O)/C(=N\O)c3csc(N)n3)[C@H]2SC1 (stereo in doubt),95.3%
4,CN1CCN(CC(=O)Nc2nc3c(s2)Nc2cc(Cl)c(Cl)cc2NC3=O)CC1,97.7%
5,N=c1ccn2c(n1)O[C@@H]1[C@@H](O)[C@H](CO)O[C@@H]12,57.9%
6,CC(c1cc(Cl)ccc1O)c1cc(Cl)ccc1O,25.9%
7,COc1c(O)cc2oc3cc(O)c(CC=C(C)C)c(O)c3c(=O)c2c1C/C=C(\C)CCC=C(C)C,19.5%
8,CC[C@@H]1OC(=O)[C@H](C)[C@@H](O[C@H]2C[C@@](C)(OC)[C@@H](O)[C@H](C)O2)[C@H](C)[C@@H](O[C@@H]2O[C@H](C)C[C@H](N(C)C)[C@H]2O)[C@](C)(O)C[C@@H](C)[C@@H]2N[C@@H](COCCOC)O[C@H]([C@H]2C)[C@]1(C)O,111%
9,Cc1cc(C)c(OC(=O)CSc2nc3ccccc3c(=O)n2CCc2ccccc2)cc1C,66%
10,O=C1Cc2cc(CCn3cncn3)c(Cl)cc2N1,86.4%
11,COc1cccc(/C=C2\COc3ccc(O)c(O)c3C2=O)c1OC,19.5%
12,CCC1=C(c2ccc(OC)cc2)C(C)Oc2cc(OC(C)=O)ccc21 (stereo unspecified),68.3%
13,C/C(=C\CCc1ccoc1)CC/C=C(\C)CCCN1CCC(CO)CC1,57.8%
14,CCCCCCC/C(=N\N=C(N)N)c1ccc(O)cc1,24.6%
15,C=CCCCCCCCCC(=O)[O][Sn]([CH2]CCC)([CH2]CCC)[CH2]CCC,-93.5% (active)
16,CCOc1cccc(C2CC(=O)Nc3cc4c(cc32)OCO4)c1 (stereo unspecified),81.7%
17,OCCOc1c(Cl)cc(Cl)cc1Cl,101%
18,Nc1c2ccccc2nc2ccccc12 (tested in a mixture with another compound),17%
19,CCOc1nc(-c2ccccc2)cc2c(O)c(C(=O)n3nc(C)cc3C)[nH]c(=O)c12,101%
20,Nc1cc(Cl)c(S(N)(=O)=O)cc1S(N)(=O)=O,106%
21,CCCCCCCC/C=C\CCCCCCCCOc1ccccc1CC(=O)NCC[N+]1(C)CCCC1,17.5%
22,C=C1c2c(C)nn(-c3ccc(C#CCOC4OC(CO)C(O)C(O)C4O)cc3)c2N(C)C23C[C@H]1C1(C)c4c(C)nn(-c5ccc(C#CCOC6OC(CO)C(O)C(O)C6O)cc5)c4N(C)C(C)(C[C@H]12)C3 (stereo partly specified),-26.1% (active)
23,CO[C@H]1CC(O[C@@H]2/C(C)=C/C[C@@H]3C[C@@H](C[C@]4(CC[C@H](C)[C@@H](C5CCCCC5)O4)O3)OC(=O)[C@@H]3C=C(C)/C(=N/O)[C@H]4OC/C(=C\C=C\[C@@H]2C)[C@]43O)O[C@@H](C)C1O (stereo partly specified),-80.4% (active)
24,COc1cc2c(cc1OC)C1CCN3C(=O)CCC3N1CC2 (stereo unspecified),107%
25,COC1CC2CCC(C)C(O)(O2)C(=O)C(=O)N2CCCCC2C(=O)OC(C(C)CC2CCC(O)C(OC)C2)CC(=O)C(C)C=C(C)C(O)C(OC)C(=O)C(C)CC(C)/C=C/C=C/C=C1C (stereo unspecified),31.3%
26,NNC(=O)C1CC2c3ccccc3C1c1ccccc12 (stereo unspecified),98.5%
27,CN(C)c1ccc2[nH]c3c(C(N)=O)cc(=O)c(=O)c=3oc2c1,59.3%
28,CCC[C@H](N[C@@H](C)C(=O)N1[C@H](C(=O)O)C[C@@H]2CCCC[C@@H]21)C(=O)OCC,91.8%
29,O=C(/C(=C/c1cccc([N+](=O)[O-])c1)c1ccccc1)c1ccccc1,64%

# Test system: SK-MEL-5 melanoma
# Assay: as above
# Settings: 10 µM unless noted
row,Compound,growth
1,CCCc1cc(=O)n2c(C(=O)Nc3ccccc3OC)c(C(=O)Nc3ccc(F)cc3)sc2n1,45.4% [30 µM]
2,COc1ccc(-c2cn(-c3ccccc3)c(-c3ccccc3)n2)cc1OC,74.5%
3,Cc1ccc(C=C2C(Cl)=C(Cl)C(Cl)=C2Cl)cc1,-94.4% (active)
4,Cc1nc2cc(NC(=O)CN3CCN(CCN4C(=O)c5cccc6cccc(c56)C4=O)CC3)ccc2s1,39.4%
5,O=C(Nc1nc2ccccc2s1)c1cc(-c2ccc(F)cc2)n2nc(-c3ccccc3)cc2n1,72.6%
6,CCCCn1c(Cc2ccc(Cl)cc2)nc2cc(OC)c(OC)cc2c1=O,41%
7,O=C1OC(c2ccc(-c3ccccc3)cc2)=C/C1=C/c1cccs1,78.2%
8,Cc1cc(N2CCOCC2)nc(N2CCOCC2)n1,102%

# Test system: UACC-62 melanoma
# Assay: as above
# Settings: 10 µM unless noted
row,Compound,growth
1,COc1cc(C2CC(=O)Nc3c2cc(Br)c2ccccc32)cc(Br)c1OC (stereo unspecified),51.7%
2,CCOC(=O)c1ccccc1OC(=O)NNc1ccccc1,21.5%
3,C=CC1=C(C(=O)O)N2C(=O)[C@@H](NC(=O)/C(=N\O)c3csc(N)n3)[C@H]2SC1 (stereo in doubt),114%
4,CN1CCN(CC(=O)Nc2nc3c(s2)Nc2cc(Cl)c(Cl)cc2NC3=O)CC1,109%
5,N=c1ccn2c(n1)O[C@@H]1[C@@H](O)[C@H](CO)O[C@@H]12,81.2%
6,CCCc1cc(=O)n2c(C(=O)Nc3ccccc3OC)c(C(=O)Nc3ccc(F)cc3)sc2n1,66.6% [30 µM]
7,COc1ccc(-c2cn(-c3ccccc3)c(-c3ccccc3)n2)cc1OC,62.4%
8,CC(c1cc(Cl)ccc1O)c1cc(Cl)ccc1O,44.8%
9,COc1c(O)cc2oc3cc(O)c(CC=C(C)C)c(O)c3c(=O)c2c1C/C=C(\C)CCC=C(C)C,98.9%
10,CC[C@@H]1OC(=O)[C@H](C)[C@@H](O[C@H]2C[C@@](C)(OC)[C@@H](O)[C@H](C)O2)[C@H](C)[C@@H](O[C@@H]2O[C@H](C)C[C@H](N(C)C)[C@H]2O)[C@](C)(O)C[C@@H](C)[C@@H]2N[C@@H](COCCOC)O[C@H]([C@H]2C)[C@]1(C)O,109%
11,Cc1cc(C)c(OC(=O)CSc2nc3ccccc3c(=O)n2CCc2ccccc2)cc1C,77%
12,O=C1Cc2cc(CCn3cncn3)c(Cl)cc2N1,68.2%
13,COc1cccc(/C=C2\COc3ccc(O)c(O)c3C2=O)c1OC,8.54% (active)
14,Cc1ccc(C=C2C(Cl)=C(Cl)C(Cl)=C2Cl)cc1,-73.6% (active)
15,C/C(=C\CCc1ccoc1)CC/C=C(\C)CCCN1CCC(CO)CC1,-63.3% (active)
16,CCCCCCC/C(=N\N=C(N)N)c1ccc(O)cc1,51.4%
17,C=CCCCCCCCCC(=O)[O][Sn]([CH2]CCC)([CH2]CCC)[CH2]CCC,-90.4% (active)

row,Compound,growth
1,CCOc1cccc(C2CC(=O)Nc3cc4c(cc32)OCO4)c1 (stereo unspecified),90.9%
2,Cc1nc2cc(NC(=O)CN3CCN(CCN4C(=O)c5cccc6cccc(c56)C4=O)CC3)ccc2s1,62.5%
3,OCCOc1c(Cl)cc(Cl)cc1Cl,94.6%
4,Nc1c2ccccc2nc2ccccc12 (tested in a mixture with another compound),5.82% (active)
5,CCOc1nc(-c2ccccc2)cc2c(O)c(C(=O)n3nc(C)cc3C)[nH]c(=O)c12,110%
6,Nc1cc(Cl)c(S(N)(=O)=O)cc1S(N)(=O)=O,101%
7,CCCCCCCC/C=C\CCCCCCCCOc1ccccc1CC(=O)NCC[N+]1(C)CCCC1,67.1%
8,O=C(Nc1nc2ccccc2s1)c1cc(-c2ccc(F)cc2)n2nc(-c3ccccc3)cc2n1,70.6%
9,CCCCn1c(Cc2ccc(Cl)cc2)nc2cc(OC)c(OC)cc2c1=O,52.5%
10,C=C1c2c(C)nn(-c3ccc(C#CCOC4OC(CO)C(O)C(O)C4O)cc3)c2N(C)C23C[C@H]1C1(C)c4c(C)nn(-c5ccc(C#CCOC6OC(CO)C(O)C(O)C6O)cc5)c4N(C)C(C)(C[C@H]12)C3 (stereo partly specified),-36.7% (active)
11,O=C1OC(c2ccc(-c3ccccc3)cc2)=C/C1=C/c1cccs1,74.6%
12,CO[C@H]1CC(O[C@@H]2/C(C)=C/C[C@@H]3C[C@@H](C[C@]4(CC[C@H](C)[C@@H](C5CCCCC5)O4)O3)OC(=O)[C@@H]3C=C(C)/C(=N/O)[C@H]4OC/C(=C\C=C\[C@@H]2C)[C@]43O)O[C@@H](C)C1O (stereo partly specified),-93.4% (active)
13,COc1cc2c(cc1OC)C1CCN3C(=O)CCC3N1CC2 (stereo unspecified),97%
14,COC1CC2CCC(C)C(O)(O2)C(=O)C(=O)N2CCCCC2C(=O)OC(C(C)CC2CCC(O)C(OC)C2)CC(=O)C(C)C=C(C)C(O)C(OC)C(=O)C(C)CC(C)/C=C/C=C/C=C1C (stereo unspecified),36.5%
15,Cc1cc(N2CCOCC2)nc(N2CCOCC2)n1,99%
16,NNC(=O)C1CC2c3ccccc3C1c1ccccc12 (stereo unspecified),97.1%
17,CCC[C@H](N[C@@H](C)C(=O)N1[C@H](C(=O)O)C[C@@H]2CCCC[C@@H]21)C(=O)OCC,104%

# From PubChem BioAssay (NCI)
